Holding throughout (assay): DAPPL (digital affinity profiling via proximity ligation, sequencing); 10 mM Tris-HCl pH 7.5, 50 mM NaCl, 1 mM DTT, 4% glycerol, room temperature, 30 min; GST-TFs on glutathione beads, 16-mer random dsDNA library, 0.1% formaldehyde crosslink after washing; high values mean tight binding
In one assay the target is T1, FEV (Homo sapiens, UniProt Q99581 1-238).
T1 sequence: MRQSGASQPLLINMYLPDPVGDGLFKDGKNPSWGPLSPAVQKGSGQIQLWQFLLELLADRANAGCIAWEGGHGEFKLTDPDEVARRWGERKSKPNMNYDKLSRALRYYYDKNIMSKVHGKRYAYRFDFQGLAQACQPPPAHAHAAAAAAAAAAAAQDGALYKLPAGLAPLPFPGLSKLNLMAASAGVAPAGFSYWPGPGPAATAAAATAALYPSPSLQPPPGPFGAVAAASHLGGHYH
To be noted: protein: recombinant; tags: N-terminal GST; dsDNA, one strand shown. The essentials:
(§1)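 Binding signal is given per hexamer as its read frequency for a factor divided by its frequency in the tag-only sample. GST-fused human transcription factors were expressed in yeast, captured on glutathione beads, barcoded with DNA and pooled with that sample, then incubated with 200 nmole of a 16-mer random double-stranded DNA library in Tris/NaCl/DTT/glycerol buffer for 30 min at room temperature. The pools were then washed, crosslinked, proximity-ligated, amplified by PCR and sequenced on an Illumina NextSeq500.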

The next assay has as its target ETV5 (Homo sapiens, UniProt P41161 1-510). Conditions: protein: recombinant; tags: N-terminal GST; dsDNA, one strand shown. The essentials:
as §1

A further assay addresses HSF1 (Homo sapiens, UniProt Q00613 1-529). To be noted: protein: recombinant; tags: N-terminal GST; chain copies: 3; dsDNA, one strand shown. The essentials:
as §1

A further assay has as its target T2, SPIC (Homo sapiens, UniProt Q8N5J4 1-248).
T2 sequence: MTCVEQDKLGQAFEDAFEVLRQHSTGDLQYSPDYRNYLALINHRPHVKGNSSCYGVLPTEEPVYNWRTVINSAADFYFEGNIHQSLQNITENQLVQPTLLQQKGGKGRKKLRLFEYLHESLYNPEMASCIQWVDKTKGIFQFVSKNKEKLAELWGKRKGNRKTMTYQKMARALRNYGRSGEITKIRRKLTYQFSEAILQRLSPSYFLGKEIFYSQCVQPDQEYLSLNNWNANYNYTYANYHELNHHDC
To be noted: protein: recombinant; tags: N-terminal GST; dsDNA, one strand shown. The essentials:
as §1

In the next assay the target is ELF4 (Homo sapiens, UniProt Q99607 1-663). To be noted: protein: recombinant; tags: N-terminal GST; dsDNA, one strand shown. The essentials: as §1
For the next assay, the target named is T3, ELK4 (Homo sapiens, UniProt P28324-2 1-405).
T3 sequence: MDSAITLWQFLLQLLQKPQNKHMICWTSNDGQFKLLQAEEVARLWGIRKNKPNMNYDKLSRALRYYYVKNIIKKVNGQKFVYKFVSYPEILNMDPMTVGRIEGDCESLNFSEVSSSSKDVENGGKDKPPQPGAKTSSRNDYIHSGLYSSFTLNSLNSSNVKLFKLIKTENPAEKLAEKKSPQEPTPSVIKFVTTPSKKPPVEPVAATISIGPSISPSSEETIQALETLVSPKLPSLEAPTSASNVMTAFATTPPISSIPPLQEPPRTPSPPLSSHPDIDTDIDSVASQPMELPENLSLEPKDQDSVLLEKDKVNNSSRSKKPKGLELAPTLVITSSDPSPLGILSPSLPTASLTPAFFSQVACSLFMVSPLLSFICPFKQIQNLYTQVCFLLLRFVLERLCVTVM
Conditions: protein: recombinant; tags: N-terminal GST; dsDNA, one strand shown. In outline:
as §1

The next assay addresses T4, ETV2 (Homo sapiens, UniProt O00321 1-342).
T4 sequence: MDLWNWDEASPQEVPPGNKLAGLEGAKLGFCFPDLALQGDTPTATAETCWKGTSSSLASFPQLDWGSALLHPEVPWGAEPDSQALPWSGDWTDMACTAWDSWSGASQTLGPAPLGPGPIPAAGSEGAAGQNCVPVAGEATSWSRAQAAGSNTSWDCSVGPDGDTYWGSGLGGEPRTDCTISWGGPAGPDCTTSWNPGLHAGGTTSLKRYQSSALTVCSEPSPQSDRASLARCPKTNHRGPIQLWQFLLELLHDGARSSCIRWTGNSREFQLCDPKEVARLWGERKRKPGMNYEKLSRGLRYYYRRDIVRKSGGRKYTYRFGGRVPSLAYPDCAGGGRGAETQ
To be noted: protein: recombinant; tags: N-terminal GST; dsDNA, one strand shown. The essentials: as §1

In another assay the target is T5, ELF3 (Homo sapiens, UniProt P78545 1-371).
T5 sequence: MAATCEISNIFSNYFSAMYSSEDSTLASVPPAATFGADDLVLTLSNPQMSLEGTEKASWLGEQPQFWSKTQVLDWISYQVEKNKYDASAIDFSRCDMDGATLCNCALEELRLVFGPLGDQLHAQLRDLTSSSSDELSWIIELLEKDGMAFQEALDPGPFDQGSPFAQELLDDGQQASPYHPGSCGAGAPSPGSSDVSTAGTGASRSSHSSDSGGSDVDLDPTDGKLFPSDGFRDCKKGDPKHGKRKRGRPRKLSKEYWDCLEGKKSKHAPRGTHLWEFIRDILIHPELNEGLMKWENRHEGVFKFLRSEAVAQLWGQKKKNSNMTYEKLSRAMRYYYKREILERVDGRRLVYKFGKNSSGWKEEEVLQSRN
To be noted: protein: recombinant; tags: N-terminal GST; dsDNA, one strand shown. In outline:
as §1

For another assay, the target named is CRX (Homo sapiens, UniProt O43186 1-299). To be noted: protein: recombinant; tags: N-terminal GST; dsDNA, one strand shown. The essentials:
as §1

A further assay has as its target ETV1 (Homo sapiens, UniProt P50549 1-477). Conditions: protein: recombinant; tags: N-terminal GST; dsDNA, one strand shown. In outline:
as §1

A further assay addresses T6, ERF (Homo sapiens, UniProt P50548 1-548).
T6 sequence: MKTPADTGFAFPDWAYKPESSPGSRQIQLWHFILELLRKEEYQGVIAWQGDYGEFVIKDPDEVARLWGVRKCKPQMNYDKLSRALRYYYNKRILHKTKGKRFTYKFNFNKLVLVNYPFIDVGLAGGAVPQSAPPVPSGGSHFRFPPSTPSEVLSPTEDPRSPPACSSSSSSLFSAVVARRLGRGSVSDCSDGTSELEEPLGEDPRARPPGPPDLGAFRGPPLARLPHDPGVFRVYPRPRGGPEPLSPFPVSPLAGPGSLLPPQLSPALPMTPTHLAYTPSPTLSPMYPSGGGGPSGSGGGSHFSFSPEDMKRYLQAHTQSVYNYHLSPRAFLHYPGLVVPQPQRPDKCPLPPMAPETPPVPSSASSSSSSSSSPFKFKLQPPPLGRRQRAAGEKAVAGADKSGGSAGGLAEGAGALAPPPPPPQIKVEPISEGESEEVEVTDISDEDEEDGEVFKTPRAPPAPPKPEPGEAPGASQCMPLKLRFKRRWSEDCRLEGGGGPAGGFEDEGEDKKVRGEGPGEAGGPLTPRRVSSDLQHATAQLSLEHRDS
To be noted: protein: recombinant; tags: N-terminal GST; dsDNA, one strand shown. The essentials: as §1

A further assay concerns the target T7, ETV3L (Homo sapiens, UniProt Q6ZN32 1-361).
T7 sequence: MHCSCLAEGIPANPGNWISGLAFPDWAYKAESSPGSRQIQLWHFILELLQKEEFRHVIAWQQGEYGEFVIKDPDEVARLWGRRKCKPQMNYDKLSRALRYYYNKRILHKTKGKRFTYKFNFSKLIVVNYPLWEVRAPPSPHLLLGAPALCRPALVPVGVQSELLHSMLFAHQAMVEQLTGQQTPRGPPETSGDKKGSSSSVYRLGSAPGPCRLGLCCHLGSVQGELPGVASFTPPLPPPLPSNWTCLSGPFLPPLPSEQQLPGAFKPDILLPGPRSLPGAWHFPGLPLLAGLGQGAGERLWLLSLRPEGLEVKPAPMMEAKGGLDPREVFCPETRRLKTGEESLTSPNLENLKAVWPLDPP
To be noted: protein: recombinant; tags: N-terminal GST; dsDNA, one strand shown. The essentials:
as §1

The target in the next assay is T8, ETS2 (Homo sapiens, UniProt P15036 1-469).
T8 sequence: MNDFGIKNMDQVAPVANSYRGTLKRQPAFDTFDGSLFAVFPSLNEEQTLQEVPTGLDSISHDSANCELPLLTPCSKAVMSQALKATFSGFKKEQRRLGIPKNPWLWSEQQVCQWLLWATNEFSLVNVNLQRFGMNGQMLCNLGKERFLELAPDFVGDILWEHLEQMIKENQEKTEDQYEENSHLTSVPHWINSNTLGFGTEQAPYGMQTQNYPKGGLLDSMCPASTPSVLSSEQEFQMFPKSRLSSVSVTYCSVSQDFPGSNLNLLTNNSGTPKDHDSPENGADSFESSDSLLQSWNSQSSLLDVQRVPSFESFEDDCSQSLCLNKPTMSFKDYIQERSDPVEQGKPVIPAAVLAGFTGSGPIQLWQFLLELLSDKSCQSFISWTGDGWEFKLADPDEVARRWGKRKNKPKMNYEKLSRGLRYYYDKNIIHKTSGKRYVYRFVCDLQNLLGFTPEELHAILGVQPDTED
Conditions: protein: recombinant; tags: N-terminal GST; dsDNA, one strand shown. In outline: as §1

A further assay addresses T9, SPDEF (Homo sapiens, UniProt O95238 1-335).
T9 sequence: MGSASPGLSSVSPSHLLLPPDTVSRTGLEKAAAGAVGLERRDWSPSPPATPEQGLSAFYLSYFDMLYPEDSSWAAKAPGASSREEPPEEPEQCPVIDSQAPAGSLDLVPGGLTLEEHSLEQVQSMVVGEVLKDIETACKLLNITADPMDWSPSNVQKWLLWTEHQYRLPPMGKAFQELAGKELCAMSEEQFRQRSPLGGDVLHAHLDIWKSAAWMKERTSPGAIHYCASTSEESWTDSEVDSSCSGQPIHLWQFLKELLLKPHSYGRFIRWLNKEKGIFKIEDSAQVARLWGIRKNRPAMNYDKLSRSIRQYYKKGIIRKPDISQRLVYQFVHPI
Conditions: protein: recombinant; tags: N-terminal GST; dsDNA, one strand shown. In outline: as §1

The target of another assay is T10, ETV7 (Homo sapiens, UniProt Q9Y603 1-341).
T10 sequence: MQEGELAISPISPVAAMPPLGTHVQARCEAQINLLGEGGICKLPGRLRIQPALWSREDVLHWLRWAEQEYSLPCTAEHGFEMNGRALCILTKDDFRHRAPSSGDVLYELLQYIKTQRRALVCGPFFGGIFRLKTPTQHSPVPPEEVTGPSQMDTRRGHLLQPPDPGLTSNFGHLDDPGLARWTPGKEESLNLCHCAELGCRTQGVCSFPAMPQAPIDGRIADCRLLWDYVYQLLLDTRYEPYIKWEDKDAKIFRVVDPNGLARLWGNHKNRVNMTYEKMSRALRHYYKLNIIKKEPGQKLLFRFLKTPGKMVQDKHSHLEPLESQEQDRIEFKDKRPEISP
Conditions: protein: recombinant; tags: N-terminal GST; dsDNA, one strand shown. In outline: as §1

The target of a further assay is T11, ELF5 (Homo sapiens, UniProt Q9UKW6-2 1-255).
T11 sequence: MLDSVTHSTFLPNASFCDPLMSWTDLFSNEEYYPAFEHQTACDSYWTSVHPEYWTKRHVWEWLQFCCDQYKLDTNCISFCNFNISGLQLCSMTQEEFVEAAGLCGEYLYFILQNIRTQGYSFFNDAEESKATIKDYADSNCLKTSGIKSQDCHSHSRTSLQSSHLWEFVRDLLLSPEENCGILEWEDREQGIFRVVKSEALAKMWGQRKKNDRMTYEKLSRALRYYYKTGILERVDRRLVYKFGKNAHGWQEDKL
Conditions: protein: recombinant; tags: N-terminal GST; dsDNA, one strand shown. In outline: as §1

In a further assay the target is T12, ETV3 (Homo sapiens, UniProt P41162-2 1-143).
T12 sequence: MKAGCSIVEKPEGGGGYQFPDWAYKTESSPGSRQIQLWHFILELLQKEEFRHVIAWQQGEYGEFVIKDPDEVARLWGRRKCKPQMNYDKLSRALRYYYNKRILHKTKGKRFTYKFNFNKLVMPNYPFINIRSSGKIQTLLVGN
To be noted: protein: recombinant; tags: N-terminal GST; dsDNA, one strand shown. In outline:
as §1

Another assay deals with ETV6 (Homo sapiens, UniProt P41212 1-452). Conditions: protein: recombinant; tags: N-terminal GST; dsDNA, one strand shown. The essentials: as §1

This note sets out measurements from PMC7862700, “An all-to-all approach to the identification of sequence-specific readers for epigenetic DNA modifications on cytosine”.

ETV6, sequence (P41212 whole entry): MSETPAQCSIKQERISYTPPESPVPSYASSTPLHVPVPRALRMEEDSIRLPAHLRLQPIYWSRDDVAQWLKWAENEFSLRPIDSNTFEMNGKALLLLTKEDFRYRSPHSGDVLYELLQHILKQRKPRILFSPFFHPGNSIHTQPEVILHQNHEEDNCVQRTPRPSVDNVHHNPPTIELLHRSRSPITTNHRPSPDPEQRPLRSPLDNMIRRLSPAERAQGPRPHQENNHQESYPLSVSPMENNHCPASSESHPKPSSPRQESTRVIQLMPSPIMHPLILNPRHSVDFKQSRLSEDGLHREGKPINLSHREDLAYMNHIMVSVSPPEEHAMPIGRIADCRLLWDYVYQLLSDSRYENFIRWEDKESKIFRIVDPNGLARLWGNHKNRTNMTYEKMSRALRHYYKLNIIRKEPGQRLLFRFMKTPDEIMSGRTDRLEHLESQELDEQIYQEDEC
ETV1, sequence (P50549 whole entry): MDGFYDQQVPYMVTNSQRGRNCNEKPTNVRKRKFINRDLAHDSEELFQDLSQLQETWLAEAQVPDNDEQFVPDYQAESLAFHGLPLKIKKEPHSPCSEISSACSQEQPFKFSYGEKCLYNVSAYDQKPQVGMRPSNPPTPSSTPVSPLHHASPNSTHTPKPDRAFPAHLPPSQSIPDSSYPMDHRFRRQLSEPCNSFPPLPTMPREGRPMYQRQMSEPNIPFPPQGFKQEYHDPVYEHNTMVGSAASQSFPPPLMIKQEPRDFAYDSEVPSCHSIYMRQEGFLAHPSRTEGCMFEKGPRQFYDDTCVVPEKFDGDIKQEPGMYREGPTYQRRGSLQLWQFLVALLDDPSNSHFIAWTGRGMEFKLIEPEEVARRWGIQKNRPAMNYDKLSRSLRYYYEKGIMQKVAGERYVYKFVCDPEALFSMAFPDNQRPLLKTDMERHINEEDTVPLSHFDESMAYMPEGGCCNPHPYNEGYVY
HSF1, sequence (Q00613 whole entry): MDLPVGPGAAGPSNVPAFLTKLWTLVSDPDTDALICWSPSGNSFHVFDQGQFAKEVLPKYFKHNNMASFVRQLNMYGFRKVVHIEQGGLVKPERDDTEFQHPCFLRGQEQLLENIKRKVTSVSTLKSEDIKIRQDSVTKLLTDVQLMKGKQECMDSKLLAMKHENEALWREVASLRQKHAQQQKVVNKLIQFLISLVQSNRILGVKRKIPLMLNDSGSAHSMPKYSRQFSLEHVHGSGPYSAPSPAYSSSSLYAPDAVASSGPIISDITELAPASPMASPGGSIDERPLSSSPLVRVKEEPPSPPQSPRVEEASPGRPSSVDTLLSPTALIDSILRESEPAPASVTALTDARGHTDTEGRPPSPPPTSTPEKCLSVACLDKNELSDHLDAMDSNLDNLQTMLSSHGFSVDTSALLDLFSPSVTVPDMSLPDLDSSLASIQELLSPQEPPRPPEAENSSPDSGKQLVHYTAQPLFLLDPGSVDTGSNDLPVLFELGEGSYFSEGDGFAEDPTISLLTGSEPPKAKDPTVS
ELF4, sequence (Q99607 whole entry): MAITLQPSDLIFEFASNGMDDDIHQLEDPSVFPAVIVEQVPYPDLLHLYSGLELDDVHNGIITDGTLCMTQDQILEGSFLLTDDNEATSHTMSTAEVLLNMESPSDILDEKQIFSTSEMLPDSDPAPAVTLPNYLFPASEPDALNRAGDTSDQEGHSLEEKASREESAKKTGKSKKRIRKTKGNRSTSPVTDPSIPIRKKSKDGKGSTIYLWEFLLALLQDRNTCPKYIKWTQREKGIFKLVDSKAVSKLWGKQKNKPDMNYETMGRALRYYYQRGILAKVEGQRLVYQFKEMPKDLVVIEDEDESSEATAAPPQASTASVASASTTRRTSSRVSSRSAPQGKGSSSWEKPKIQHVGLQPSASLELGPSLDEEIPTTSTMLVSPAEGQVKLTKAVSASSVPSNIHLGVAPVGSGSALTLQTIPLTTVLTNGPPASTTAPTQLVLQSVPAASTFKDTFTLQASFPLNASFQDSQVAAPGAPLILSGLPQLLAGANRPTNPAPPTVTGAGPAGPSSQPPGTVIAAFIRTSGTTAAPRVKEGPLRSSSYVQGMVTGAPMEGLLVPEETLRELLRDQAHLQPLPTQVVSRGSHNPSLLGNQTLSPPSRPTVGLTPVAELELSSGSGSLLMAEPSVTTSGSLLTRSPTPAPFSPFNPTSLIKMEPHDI
CRX, sequence (O43186 whole entry): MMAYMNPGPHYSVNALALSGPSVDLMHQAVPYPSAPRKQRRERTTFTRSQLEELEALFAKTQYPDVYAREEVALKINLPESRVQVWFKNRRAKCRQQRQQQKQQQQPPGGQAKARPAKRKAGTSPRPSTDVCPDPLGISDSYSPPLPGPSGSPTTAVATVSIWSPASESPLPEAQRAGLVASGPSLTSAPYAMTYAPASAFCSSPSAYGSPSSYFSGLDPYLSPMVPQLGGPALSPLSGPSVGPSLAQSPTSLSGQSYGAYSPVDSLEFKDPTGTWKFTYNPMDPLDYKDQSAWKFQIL
ETV5, sequence (P41161 whole entry): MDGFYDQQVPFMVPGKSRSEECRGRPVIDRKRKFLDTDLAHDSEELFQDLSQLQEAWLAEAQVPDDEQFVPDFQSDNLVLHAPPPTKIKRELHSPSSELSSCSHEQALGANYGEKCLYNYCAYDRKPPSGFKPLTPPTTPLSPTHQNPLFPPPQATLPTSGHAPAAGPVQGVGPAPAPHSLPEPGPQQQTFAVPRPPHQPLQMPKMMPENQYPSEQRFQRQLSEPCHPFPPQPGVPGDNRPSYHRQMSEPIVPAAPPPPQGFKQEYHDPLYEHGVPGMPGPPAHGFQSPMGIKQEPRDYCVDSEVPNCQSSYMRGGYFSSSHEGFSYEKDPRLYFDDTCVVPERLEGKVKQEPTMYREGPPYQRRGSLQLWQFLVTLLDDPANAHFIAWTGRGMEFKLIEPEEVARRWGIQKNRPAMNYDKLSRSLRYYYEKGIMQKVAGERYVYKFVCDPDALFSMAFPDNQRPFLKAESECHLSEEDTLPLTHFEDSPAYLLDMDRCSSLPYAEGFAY

Consider TTTCAG, for which the binding signal with FEV is 1.3 fold enrichment (6-mer frequency, TF over GST control); with ETV5 it was 1.28 fold enrichment (6-mer frequency, TF over GST control); with HSF1, 1.3 fold enrichment (6-mer frequency, TF over GST control); with SPIC, 1.14 fold enrichment (6-mer frequency, TF over GST control); with ELF4, 1.33 fold enrichment (6-mer frequency, TF over GST control); in the assay with ELK4 it was 1.38 fold enrichment (6-mer frequency, TF over GST control). For the same sequence, the binding signal in the assay with ETV2 was 1.43 fold enrichment (6-mer frequency, TF over GST control); with ELF3 it was 1.24 fold enrichment (6-mer frequency, TF over GST control); in the assay with CRX it was 1.31 fold enrichment (6-mer frequency, TF over GST control); with ETV1, 1.39 fold enrichment (6-mer frequency, TF over GST control); with ERF, 1.38 fold enrichment (6-mer frequency, TF over GST control); in the assay with ETV3L it was 1.31 fold enrichment (6-mer frequency, TF over GST control). Further, the binding signal with ETS2 is 1.27 fold enrichment (6-mer frequency, TF over GST control); in the assay with SPDEF, 1.37 fold enrichment (6-mer frequency, TF over GST control); with ETV7, 1.13 fold enrichment (6-mer frequency, TF over GST control); with ELF5, 1.28 fold enrichment (6-mer frequency, TF over GST control); with ETV3 it was 1.27 fold enrichment (6-mer frequency, TF over GST control); in the assay with ETV6 it was 1.31 fold enrichment (6-mer frequency, TF over GST control).
